The full data set covers some 8,800 targets. This sample favours those with a hit. About 0.5% of all pairs of compound and target were hits.
What follows are targets tested with COC(=O)[C@H](CCSC)NC(=O)C1=C(C=C(C=C1)NC[C@H](CS)N)C2=CC=CC=C2 (assay: log2 fold change, soluble protein after heating vs DMSO (PISA); higher = thermal stabilisation; K562 lysate, 10 uM; active = over 0.2 and 3.5 SD of the protein, either way, in both replicates (recomputed)).
Outline: (§1)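 K562 pellets were dounce-homogenised in PBS pH 7.4 containing 1 mM MgCl2, and the crude extract, at 1 mg/mL protein, was exposed to 10 μM compound for 30 min. Aliquots were heated for 3 min across 48°C-58°C, pooled, brought to 0.5% NP-40 at 4°C and spun at 21,000xg for 90 min, with the supernatant taken as soluble protein. TMTpro 16plex LC-MS/MS with equalised channel sums quantified that protein. Values are log-two fold changes in thermal stability relative to solvent controls, taken from duplicates.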

UniProt Q86WJ1, sequence (Q86WJ1 whole entry, looked up): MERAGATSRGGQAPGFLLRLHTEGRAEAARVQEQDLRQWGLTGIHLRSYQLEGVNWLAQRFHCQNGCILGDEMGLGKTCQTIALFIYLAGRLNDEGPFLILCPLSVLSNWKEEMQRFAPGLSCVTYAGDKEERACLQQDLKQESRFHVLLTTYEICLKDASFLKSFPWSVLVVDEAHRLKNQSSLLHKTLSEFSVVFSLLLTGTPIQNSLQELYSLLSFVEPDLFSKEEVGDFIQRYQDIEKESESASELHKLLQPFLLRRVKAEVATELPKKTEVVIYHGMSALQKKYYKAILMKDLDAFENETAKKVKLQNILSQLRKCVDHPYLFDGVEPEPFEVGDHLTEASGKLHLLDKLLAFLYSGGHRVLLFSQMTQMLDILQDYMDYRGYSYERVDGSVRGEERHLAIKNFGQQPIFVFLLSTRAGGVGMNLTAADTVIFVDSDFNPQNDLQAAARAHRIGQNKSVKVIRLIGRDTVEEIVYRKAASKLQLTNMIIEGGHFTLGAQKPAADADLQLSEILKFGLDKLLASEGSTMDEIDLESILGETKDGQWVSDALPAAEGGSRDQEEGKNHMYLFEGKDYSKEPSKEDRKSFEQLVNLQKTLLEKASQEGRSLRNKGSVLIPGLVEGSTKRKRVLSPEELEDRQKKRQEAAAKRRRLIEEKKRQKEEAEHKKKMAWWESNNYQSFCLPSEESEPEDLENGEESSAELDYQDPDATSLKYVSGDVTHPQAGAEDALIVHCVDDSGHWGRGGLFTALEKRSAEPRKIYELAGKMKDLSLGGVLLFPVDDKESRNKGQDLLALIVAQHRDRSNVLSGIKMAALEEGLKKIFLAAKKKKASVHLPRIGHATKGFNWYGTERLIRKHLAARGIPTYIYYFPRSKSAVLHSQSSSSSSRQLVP
UniProt P49918, sequence (P49918 whole entry, looked up): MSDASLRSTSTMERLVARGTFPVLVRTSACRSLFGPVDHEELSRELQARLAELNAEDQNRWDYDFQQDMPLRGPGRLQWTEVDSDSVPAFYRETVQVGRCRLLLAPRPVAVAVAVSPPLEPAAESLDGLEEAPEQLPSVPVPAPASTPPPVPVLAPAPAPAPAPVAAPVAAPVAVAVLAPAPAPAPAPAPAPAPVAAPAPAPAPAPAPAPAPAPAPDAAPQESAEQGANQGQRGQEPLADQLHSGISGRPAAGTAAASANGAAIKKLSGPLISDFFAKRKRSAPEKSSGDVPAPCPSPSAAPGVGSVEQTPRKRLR
UniProt Q7L2Z9, sequence (Q7L2Z9 whole entry, looked up): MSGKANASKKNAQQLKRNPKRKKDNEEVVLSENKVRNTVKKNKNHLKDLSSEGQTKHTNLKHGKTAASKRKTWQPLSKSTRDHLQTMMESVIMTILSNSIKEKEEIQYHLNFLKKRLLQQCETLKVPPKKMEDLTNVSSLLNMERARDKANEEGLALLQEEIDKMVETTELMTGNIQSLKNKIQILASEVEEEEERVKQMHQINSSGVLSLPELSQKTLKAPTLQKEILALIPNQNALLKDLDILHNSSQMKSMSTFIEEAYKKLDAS
UniProt Q13535, sequence (Q13535 whole entry, looked up): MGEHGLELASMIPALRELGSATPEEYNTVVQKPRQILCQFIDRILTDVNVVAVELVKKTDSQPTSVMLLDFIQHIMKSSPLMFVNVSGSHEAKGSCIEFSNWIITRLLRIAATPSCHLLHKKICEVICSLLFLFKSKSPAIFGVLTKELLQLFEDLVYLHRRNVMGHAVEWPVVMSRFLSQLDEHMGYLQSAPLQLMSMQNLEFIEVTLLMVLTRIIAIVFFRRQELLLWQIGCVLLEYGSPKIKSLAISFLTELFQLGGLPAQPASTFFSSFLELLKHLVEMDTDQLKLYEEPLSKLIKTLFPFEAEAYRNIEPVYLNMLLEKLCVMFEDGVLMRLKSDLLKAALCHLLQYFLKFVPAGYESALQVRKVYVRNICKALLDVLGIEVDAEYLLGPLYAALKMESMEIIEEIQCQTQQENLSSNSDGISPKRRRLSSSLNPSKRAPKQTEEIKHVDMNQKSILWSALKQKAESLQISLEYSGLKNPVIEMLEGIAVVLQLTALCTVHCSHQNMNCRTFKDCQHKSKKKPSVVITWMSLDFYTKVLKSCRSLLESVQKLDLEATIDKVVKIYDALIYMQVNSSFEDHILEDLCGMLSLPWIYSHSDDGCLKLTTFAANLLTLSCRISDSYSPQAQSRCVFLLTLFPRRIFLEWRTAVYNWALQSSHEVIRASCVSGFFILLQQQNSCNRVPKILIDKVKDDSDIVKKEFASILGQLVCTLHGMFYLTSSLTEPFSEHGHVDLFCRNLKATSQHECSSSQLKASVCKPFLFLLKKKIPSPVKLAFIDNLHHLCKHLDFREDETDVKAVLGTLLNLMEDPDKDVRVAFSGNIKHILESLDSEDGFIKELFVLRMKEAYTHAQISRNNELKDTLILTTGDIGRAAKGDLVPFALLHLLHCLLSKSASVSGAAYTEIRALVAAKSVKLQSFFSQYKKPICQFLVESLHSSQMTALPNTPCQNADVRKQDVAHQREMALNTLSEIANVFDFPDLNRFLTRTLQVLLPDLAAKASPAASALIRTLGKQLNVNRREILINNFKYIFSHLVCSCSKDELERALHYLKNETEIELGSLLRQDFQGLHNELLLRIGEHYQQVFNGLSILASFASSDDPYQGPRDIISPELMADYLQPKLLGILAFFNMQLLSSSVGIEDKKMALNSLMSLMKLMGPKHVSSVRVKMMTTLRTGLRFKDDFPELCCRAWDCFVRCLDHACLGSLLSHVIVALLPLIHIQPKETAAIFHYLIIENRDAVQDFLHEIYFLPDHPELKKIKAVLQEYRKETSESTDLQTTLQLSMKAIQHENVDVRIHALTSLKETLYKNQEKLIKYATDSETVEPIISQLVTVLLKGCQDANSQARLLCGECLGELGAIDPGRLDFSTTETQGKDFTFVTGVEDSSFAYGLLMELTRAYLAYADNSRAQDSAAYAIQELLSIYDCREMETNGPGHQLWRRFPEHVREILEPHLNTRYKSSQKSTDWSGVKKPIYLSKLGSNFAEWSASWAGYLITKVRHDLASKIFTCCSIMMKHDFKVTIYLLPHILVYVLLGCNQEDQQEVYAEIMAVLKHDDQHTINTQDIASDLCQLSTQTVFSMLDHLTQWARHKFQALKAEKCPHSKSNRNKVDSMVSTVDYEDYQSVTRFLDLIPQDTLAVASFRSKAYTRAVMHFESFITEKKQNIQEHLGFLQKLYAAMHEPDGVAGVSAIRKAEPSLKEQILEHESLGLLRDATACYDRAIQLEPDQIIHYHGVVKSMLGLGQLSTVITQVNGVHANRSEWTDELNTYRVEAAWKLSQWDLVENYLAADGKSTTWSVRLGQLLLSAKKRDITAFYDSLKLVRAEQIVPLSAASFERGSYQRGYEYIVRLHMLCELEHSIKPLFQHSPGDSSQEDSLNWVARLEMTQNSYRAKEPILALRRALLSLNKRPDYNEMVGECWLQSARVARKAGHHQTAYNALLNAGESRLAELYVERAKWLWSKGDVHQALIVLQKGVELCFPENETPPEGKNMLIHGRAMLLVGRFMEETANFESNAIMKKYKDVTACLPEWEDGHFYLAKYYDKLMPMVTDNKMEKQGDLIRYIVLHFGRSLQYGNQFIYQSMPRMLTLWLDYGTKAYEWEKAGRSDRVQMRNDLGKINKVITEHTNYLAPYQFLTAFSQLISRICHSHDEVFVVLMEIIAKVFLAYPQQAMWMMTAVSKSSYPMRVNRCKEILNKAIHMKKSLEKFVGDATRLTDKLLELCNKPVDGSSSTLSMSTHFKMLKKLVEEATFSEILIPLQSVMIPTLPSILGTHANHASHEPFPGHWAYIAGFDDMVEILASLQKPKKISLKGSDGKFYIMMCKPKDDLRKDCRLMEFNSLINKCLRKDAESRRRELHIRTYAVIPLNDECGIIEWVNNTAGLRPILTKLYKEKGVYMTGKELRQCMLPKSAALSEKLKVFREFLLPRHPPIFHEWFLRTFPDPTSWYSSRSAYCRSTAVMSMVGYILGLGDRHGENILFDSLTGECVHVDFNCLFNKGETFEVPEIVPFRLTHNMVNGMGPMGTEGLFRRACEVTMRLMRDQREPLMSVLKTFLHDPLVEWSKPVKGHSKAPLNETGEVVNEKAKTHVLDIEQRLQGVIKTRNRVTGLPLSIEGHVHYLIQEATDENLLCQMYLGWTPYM
UniProt Q12981, sequence (Q12981 whole entry, looked up): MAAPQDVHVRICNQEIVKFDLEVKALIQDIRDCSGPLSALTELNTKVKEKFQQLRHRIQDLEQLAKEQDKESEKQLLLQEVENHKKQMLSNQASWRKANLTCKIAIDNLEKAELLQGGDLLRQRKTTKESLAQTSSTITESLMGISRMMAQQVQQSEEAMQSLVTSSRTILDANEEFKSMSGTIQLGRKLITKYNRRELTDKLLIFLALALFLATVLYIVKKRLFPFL
UniProt O60826, sequence (O60826 whole entry, looked up): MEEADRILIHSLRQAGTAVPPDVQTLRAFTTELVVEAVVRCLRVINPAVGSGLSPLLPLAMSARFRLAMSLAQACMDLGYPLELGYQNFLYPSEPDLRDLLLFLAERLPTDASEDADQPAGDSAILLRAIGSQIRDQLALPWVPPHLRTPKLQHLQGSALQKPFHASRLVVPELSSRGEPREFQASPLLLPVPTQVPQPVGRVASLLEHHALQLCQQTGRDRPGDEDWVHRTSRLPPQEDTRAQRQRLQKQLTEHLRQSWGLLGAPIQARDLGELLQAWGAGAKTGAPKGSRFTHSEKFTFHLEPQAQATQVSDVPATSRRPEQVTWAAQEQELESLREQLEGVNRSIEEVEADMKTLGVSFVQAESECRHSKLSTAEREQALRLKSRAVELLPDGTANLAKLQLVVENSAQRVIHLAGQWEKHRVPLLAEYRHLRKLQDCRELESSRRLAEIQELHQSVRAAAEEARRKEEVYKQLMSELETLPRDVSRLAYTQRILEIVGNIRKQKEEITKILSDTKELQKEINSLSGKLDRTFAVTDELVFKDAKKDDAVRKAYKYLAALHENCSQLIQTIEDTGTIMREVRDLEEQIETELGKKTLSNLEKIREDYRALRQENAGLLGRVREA
UniProt Q8TCD1, sequence (Q8TCD1 whole entry, looked up): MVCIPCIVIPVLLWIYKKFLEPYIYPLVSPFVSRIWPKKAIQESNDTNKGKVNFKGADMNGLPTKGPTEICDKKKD

log2 fold change, inactive:
CEBPZOS (UniProt A8MTT3) 0.046
CDKN1C (UniProt P49918) -0.019
BCKDHB (UniProt P21953) 0.107
CD80 (UniProt P33681) -0.082
BNIP1 (UniProt Q12981) -0.037
CCNK isoform 4 (UniProt O75909) -0.035
CBX5 (UniProt P45973) -0.007
BCORL1 isoform 3 (UniProt Q5H9F3) 0.021
C18orf32 (UniProt Q8TCD1) -0.316
BRD2 isoform 2 (UniProt P25440) -0.118
CDK5 (UniProt Q00535) -0.1
CEP120 (UniProt Q8N960) -0.117
BLOC1S6 (UniProt Q9UL45) 0.056
BMS1 (UniProt Q14692) 0.01
ATR (UniProt Q13535) -0.193
CARNMT1 (UniProt Q8N4J0) 0.015
CDC7 (UniProt O00311) 0.078
CARD11 (UniProt Q9BXL7) 0.072
BRAF (UniProt P15056) 0.043
BRD4 (UniProt O60885) 0.03
CAPNS1 (UniProt P04632) -0.129
CDC25C (UniProt P30307) 0.14
CASC4 (UniProt Q6P4E1) -0.012
CCNB1 (UniProt P14635) -0.023
BTAF1 (UniProt O14981) 0.008
CCDC51 (UniProt Q96ER9) -0.001
ATM (UniProt Q13315) 0.087
CDC42BPA isoform 6 (UniProt Q5VT25) 0.093
CDK11B (UniProt P21127) 0.108
CENPQ (UniProt Q7L2Z9) 0.025
CEPT1 (UniProt Q9Y6K0) -0.025
CD63 (UniProt P08962) -0.055
CHAC2 (UniProt Q8WUX2) 0.003
C3 (UniProt P01024) 0.054
CHCHD4 isoform 2 (UniProt Q8N4Q1) -0.039
CHD1L (UniProt Q86WJ1) 0.114
CCDC22 (UniProt O60826) -0.029
C2CD5 isoform 3 (UniProt Q86YS7) -0.028

What follows are targets tested with COc1cc(Nc2ncc3c(n2)-c2ccc(Cl)cc2C(c2c(F)cccc2OC)=NC3)ccc1C(=O)O [alisertib] in the same assay as above.
Outline: as §1

log2 fold change, inactive:
CEBPZOS (UniProt A8MTT3) -0.064
CDKN1C (UniProt P49918) -0.082
BCKDHB (UniProt P21953) -0.019
CD80 (UniProt P33681) -0.345
BNIP1 (UniProt Q12981) 0.004
CCNK isoform 4 (UniProt O75909) 0.071
CBX5 (UniProt P45973) -0.054
C18orf32 (UniProt Q8TCD1) 0.043
BRD2 isoform 2 (UniProt P25440) 0
CDK5 (UniProt Q00535) -0.032
CEP120 (UniProt Q8N960) 0.141
BLOC1S6 (UniProt Q9UL45) -0.22
BMS1 (UniProt Q14692) 0.035
ATR (UniProt Q13535) 0.115
CARNMT1 (UniProt Q8N4J0) -0.022
CDC7 (UniProt O00311) -0.059
CARD11 (UniProt Q9BXL7) -0.028
BRAF (UniProt P15056) -0.021
BRD4 (UniProt O60885) 0.038
CAPNS1 (UniProt P04632) -0.012
CDC25C (UniProt P30307) 0.054
CASC4 (UniProt Q6P4E1) 0.035
CCNB1 (UniProt P14635) 0
BTAF1 (UniProt O14981) 0.018
CCDC51 (UniProt Q96ER9) 0.016
ATM (UniProt Q13315) -0.01
CDC42BPA isoform 6 (UniProt Q5VT25) -0.005
CDK11B (UniProt P21127) 0.012
CENPQ (UniProt Q7L2Z9) 0
CEPT1 (UniProt Q9Y6K0) 0.054
CD63 (UniProt P08962) 0.01
CHAC2 (UniProt Q8WUX2) -0.039
C3 (UniProt P01024) -0.031
CHCHD4 isoform 2 (UniProt Q8N4Q1) 0.024
CHD1L (UniProt Q86WJ1) 0.018
CCDC22 (UniProt O60826) 0.002
C2CD5 isoform 3 (UniProt Q86YS7) -0.016

Source: the supplement of paper PMC10849652
